GPR151 ag – activators of human GPR151; Q8TDV0; PathHunter beta-arrestin GPR151 cells, luminescence; activation, % at 11.2 µM; hit rate 1% among 650,000; in the data active means activation above about 4.9%;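 further: 0% = median of compound wells and 100% = cells with positive control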
Target sequence (Q8TDV0 whole entry, looked up): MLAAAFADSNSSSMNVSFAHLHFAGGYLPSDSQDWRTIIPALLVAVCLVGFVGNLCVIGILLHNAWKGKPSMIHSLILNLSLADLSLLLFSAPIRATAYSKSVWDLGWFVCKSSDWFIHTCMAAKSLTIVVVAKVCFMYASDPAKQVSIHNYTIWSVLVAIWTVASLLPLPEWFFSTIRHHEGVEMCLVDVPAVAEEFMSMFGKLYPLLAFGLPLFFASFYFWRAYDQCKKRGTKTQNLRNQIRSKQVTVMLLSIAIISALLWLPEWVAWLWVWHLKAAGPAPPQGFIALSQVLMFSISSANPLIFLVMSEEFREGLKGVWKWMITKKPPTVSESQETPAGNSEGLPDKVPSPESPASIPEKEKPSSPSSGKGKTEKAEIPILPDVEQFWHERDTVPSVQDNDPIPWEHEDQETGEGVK
TEAD-YAP inh – TEAD-YAP interaction inhibition | HEK-TIYL cells, TEAD-Gal4/YAP UAS-luciferase luminescence | inhibition, % at 9.12 µM | hit rate 1.4% among 640,000 | AID 1259422; in the data active means inhibition above about 32%;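 further: 0% = median of test compound wells and 100% = reference inhibitor wells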
MITF inh – human MITF inhibition, primary screen; AID 1259374; hit rate 0.91% among 650,000; inhibition, % at 2.6 µM; AlphaScreen MITF homodimerization, bead proximity signal; in the data active means inhibition above about 50%;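 further: 0% = vehicle wells with protein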
FBW7 act – human FBW7 E3 ligase activation, primary screen; Q969H0; AlphaScreen FBW7–phospho-cyclin E peptide binding, activator screen; hit rate 0.13% among 650,000; normalized activity (activation), % at 26.1 µM; in the data active means normalized activity above about 1.9%;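 further: purified mutant Fbw7 with reduced substrate affinity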
GPR151 confirm – confirmation of human GPR151 activators | shares compounds with GPR151 ag | GPR151 PathHunter beta-arrestin cells, luminescence, 90 min; % of EA-reagent control over plate median | activation, % at 11.2 µM | 6,700 tested, under 10 active | AID 1508609;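 active means mean percent activation across replicates above the confirmation screen cutoff of 4.91%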
GPR119 ag – activates human GPR119 in a GPR151 counter-screen | shares compounds with GPR151 ag | GPR119 PathHunter beta-arrestin cells, luminescence, 90 min; 0 = compound-well median, 100 = enzyme-acceptor control | activation, % at 11.2 µM | hit rate 0.3% among 6,700;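 active means mean percent activation in the counterscreen above 29.09%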;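 further: counterscreen on off-target GPR119 to flag nonselective hits from the GPR151 activator screen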
Active calls of the source: *; · = no result given. Most compounds without a hit are left out; they make up all but 3.5% or so of the library.

SMILES | GPR151 ag | TEAD-YAP inh | MITF inh | FBW7 act | GPR151 confirm | GPR119 ag
CC(C)(C)NS(=O)(=O)c1ccc(NC(=O)COc2ccc(Br)cc2)cc1 | 16.1* | 1.2 | 4.4 | -0.1 | 1.2 | 14.4
O=C(CN1CCOCC1)Nc1ccc([N+](=O)[O-])cc1C(=O)Nc1ccccc1F | 3.2 | 6.3 | 4.0 | -0.1 | · | ·
Cc1ccc(S(=O)(=O)NC(C)C(=O)Nc2cccc(C(F)(F)F)c2)cc1 (stereo not given) | 6.0* | 14.1 | 7.5 | 0.0 | 0.1 | 0.3
COCCNC(=O)c1ccc(OC)cc1 | 4.9* | -2.4 | -1.3 | 0.6 | 1.8 | 0.8
Cn1c(-c2ccccc2)cn2c3ccccc3nc12 | -0.1 | 30.3 | 4.8 | 0.6 | · | ·
CCC(C)(C)n1nnnc1C(c1ccc(C)cc1)N1CCN(Cc2cccnc2)CC1 (stereo not given) | 6.4* | -11.8 | 4.8 | -0.1 | 0.3 | 10.6
COc1cc(C2C(C#N)=C(N)OC3=C2C(=O)CC(C)(C)C3)ccc1OC(C)=O (stereo not given) | 5.3* | 2.0 | -1.7 | -0.2 | 1.2 | 5.5
Cc1ccc(-c2noc(C3CCN(S(=O)(=O)c4ccccc4)CC3)n2)cc1 | -0.2 | -0.2 | -26.0 | 0.1 | · | ·
COC(=O)c1ccc(/C=N/Nc2ccccc2[N+](=O)[O-])cc1 | 4.9* | -28.7 | -2.4 | -0.1 | -0.5 | -7.2
O=C(O)CN(CCOCCOCCN(CC(=O)O)CC(=O)O)CC(=O)O | 1.6 | -2.5 | -0.6 | -0.2 | · | ·
CN(C)N1C(N)=C(C#N)C(c2cccc(Cl)c2Cl)C2=C1CCCC2=O (stereo not given) | 5.1* | -18.1 | -7.8 | 0.2 | -0.1 | 1.7
CN1C(=O)c2ccc(S(=O)(=O)c3ccc(C(=O)O)cc3)cc2C1=O | 5.5* | 6.4 | -16.7 | 0.1 | -0.7 | 7.8
O=C1C(Cl)=C(Cl)C(=O)N1c1ccc(I)cc1 | -0.7 | 7.0 | 24.0 | 0.4 | · | ·
Cc1cc(C)c(S(=O)(=O)Nc2cc3c4c(c2)CC(=O)N4CCC3)c(C)c1 | 5.0* | 4.7 | 2.3 | -0.2 | -0.2 | -3.3
CCOc1ncccc1C(=O)Nc1ccc2c(C)cc(=O)oc2c1 | -1.1 | -3.4 | 5.3 | 0.2 | · | ·
NC(=O)CSc1nnc(-c2cccs2)n1C1CCCCC1 | -1.3 | 15.0 | 0.9 | 0.1 | · | ·
O=C(Nc1ccc(Cl)c(C(F)(F)F)c1)c1ccc2c(=O)n(Cc3cccc(Br)c3)c(=S)[nH]c2c1 | 6.2* | -0.1 | 19.1 | -0.1 | -0.7 | -3.4
Cc1ccc(-n2c3c(cc(C(=O)Nc4cccc(F)c4)c2=O)C(=O)CCC3)cc1 | -0.9 | -0.8 | 2.3 | -0.1 | · | ·
CCOCCCNc1c(-c2ccccc2)nc2cnccn12 | 5.6* | 5.7 | 8.7 | 0.1 | -0.5 | 4.8
COC(=O)c1[nH]c2ccccc2c1Cl | 0.0 | -7.9 | 6.3 | 0.0 | · | ·
Cc1ccc([N+](=O)[O-])cc1S(=O)(=O)Nc1cccc(-c2cn3cccnc3n2)c1 | 6.1* | -6.0 | 2.9 | -0.1 | 0.0 | 11.7
COc1cc(NS(=O)(=O)c2ccc(NC(=O)c3ccc(C(C)=O)cc3)cc2)ncn1 | 5.7* | -6.7 | 12.7 | -0.1 | -0.5 | -12.8
CCOC(=O)c1ccc(NC(=O)CN2C(=O)CSCC2=O)cc1 | 2.9 | 11.2 | -3.7 | -0.2 | · | ·
COCCNC(=O)Cc1ccc(F)cc1 | 5.4* | -5.5 | 0.1 | -0.2 | -0.2 | -4.7
O=C(Cn1cc(/C=C/c2nc(O)c([N+](=O)[O-])c(=O)[nH]2)c2ccccc21)Nc1ccc(F)cc1 | 5.5* | 9.3 | 14.5 | -0.2 | 0.1 | 2.4
SMILES | GPR151 ag | TEAD-YAP inh | MITF inh | FBW7 act | GPR151 confirm | GPR119 ag
CCN(CC)C(=O)N1CCN(S(=O)(=O)c2cccc([N+](=O)[O-])c2)CC1 | 1.3 | 1.2 | 1.7 | -0.1 | · | ·
O=C(Cn1cc2c(n1)CCCC2)NCCCN1CCCCC1 | 0.7 | 2.2 | 0.2 | 0.8 | · | ·
O=C(CSc1cc(Cl)nc(Cl)c1)NCCc1ccccc1 | -1.5 | -2.7 | 6.0 | 0.0 | · | ·
CCOC(=O)c1c(NC(=O)CSc2nnc(CNC(=O)c3cc(OC)cc(OC)c3)n2Cc2ccccc2)sc2c1CCCC2 | 5.0* | -3.5 | -9.1 | 0.0 | 0.1 | -7.8
Cc1ccc(C)c(NC(=O)C2(C)CC3c4ccccc4C2c2ccccc23)c1 (stereo not given) | 1.4 | 3.9 | 11.2 | 0.2 | · | ·
COc1ccc(/C=C2\Oc3c(ccc(O)c3CN3CCN(C)CC3)C2=O)c(OC)c1 | 0.0 | 2.5 | -1.8 | -0.1 | · | ·
Cc1cccc(CN2CCc3nnc(C(NC(=O)C4CCOC4)C(C)C)n3CC2)c1 (stereo not given) | 0.5 | 0.9 | -0.8 | -0.2 | · | ·
Cc1cc(C)nc(NNS(=O)(=O)c2ccc(Cl)cc2)n1 | 5.9* | 0.3 | 4.0 | -0.1 | 1.5 | 6.8
CC(C)CC(c1nnnn1CC1CCCO1)N1CCN(c2ccc(F)cc2)CC1 (stereo not given) | 1.4 | 11.9 | 0.9 | 0.0 | · | ·
CCc1ccccc1NC(=O)CCC(=O)OCC(=O)c1ccc(Cl)cc1 | 8.7* | 10.9 | 9.9 | -0.1 | 0.2 | -6.0
COc1ccc(-c2cc(C(F)(F)F)n3nc(C(=O)Nc4sc5c(c4C(N)=O)CCC(C(C)(C)C)C5)cc3n2)cc1 (stereo not given) | -0.5 | 0.7 | 5.1 | -0.1 | · | ·
COc1ccc(-c2noc(CN3C(=O)c4ccccc4S3(=O)=O)n2)cc1 | 0.8 | 1.6 | -1.2 | -0.2 | · | ·
COc1ccc(C2CC(=O)C3=C(C2)NC(C)=C(C(=O)OC2CCCC2)C3c2ccc(C)cc2)cc1 (stereo not given) | 1.3 | 4.7 | 4.0 | 0.5 | · | ·
CC(=O)Nc1ccc(NC(=O)COC(=O)c2ccc3c(c2)nc(C)n3-c2ccccc2)cc1 | 10.7* | 1.9 | -0.5 | -0.1 | 0.5 | 7.6
COc1ccc([N+](=O)[O-])cc1N=Cc1ccc(C#N)cc1 | 5.1* | 1.1 | -6.1 | 0.5 | -0.2 | 6.1
O=C(CN1C(=O)COc2ccc(Cl)cc21)NC1CCCCCC1 | -0.4 | -4.4 | 7.5 | 0.1 | · | ·
O=C1CN(c2ccc(Cl)cc2)S(=O)(=O)c2ccccc2N1 | 5.6* | -6.0 | 1.9 | 0.0 | 0.6 | -2.9
CCOC(=O)c1ccc(NC(=O)COc2ccc(CC)cc2)cc1 | 4.9* | 3.0 | 4.0 | 0.0 | -0.5 | -0.8
Cc1ccc(OC(C)C(=O)NNC(=O)c2ccc([N+](=O)[O-])cc2)cc1 (stereo not given) | 0.6 | -38.7 | 6.3 | 0.1 | · | ·
O=C(O)c1ccc(N=c2oc3cc(O)ccc3cc2C(=O)Nc2ccccc2)cc1 | -8.3 | -7.6 | 8.2 | 0.1 | · | ·
CCCN1CCC(=NNC(=O)c2ccc(Cl)cc2Cl)CC1 | 4.9* | 2.3 | 16.0 | 0.1 | 1.1 | 6.4
O=C(NCc1ccccc1)C(c1cccs1)N(Cc1cccs1)C(=O)c1cnccn1 (stereo not given) | -0.6 | 6.4 | 18.2 | 0.1 | · | ·
COc1ccc(C2(c3ccccc3)NC(=O)NC2=O)cc1 (stereo not given) | 0.4 | 15.3 | 19.7 | 0.1 | · | ·
COc1cc2c(cc1OC)[C@@H](c1ccccc1)CN(C)CC2 | 7.5* | 2.4 | 24.1 | 0.0 | 0.0 | -8.3
Nc1ncc(Br)cc1S(=O)(=O)N1CCN(C2CCCCC2)CC1 | 12.6* | 3.6 | 4.3 | 0.2 | 1.0 | 9.7
CCN=C1S/C(=C\c2ccc(N3Cc4ccccc4C3)cc2)C(=O)N1CC | 1.3 | -1.1 | 7.4 | -0.2 | · | ·
